Results filed as inconclusive are left out. A number with no mark means an inactive call. Unless noted, the call rests on the fitted dose curve.
Assay: Cell Viability - BJ (AID 421);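 further: cells exposed to compound for 40 hours at 37 °C before readout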
Settings: BJ fibroblast viability, qHTS
Outline: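 Cytotoxicity in human BJ foreskin fibroblasts is scored as loss of cellular ATP after a 40-hour exposure, measured by luciferase luminescence. Controls are DMSO and 100 uM tamoxifen.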
`C[C@]12C[C@H](O)[C@H]3[C@@H](CCC4=CC(=O)CC[C@@]43C)[C@@H]1CC[C@@H]2C(=O)CO` showed a Potency of over 92 µM. With `COC(=O)C1=C(C)NC(C)=C(C(=O)OC)C1c1ccccc1[N+](=O)[O-]` the Potency was over 92 µM. With `Nc1ccc(S(=O)(=O)Nc2nccs2)cc1` the Potency was over 92 µM. Compound `CCCCOC(=O)c1ccc(O)cc1` has a Potency of over 92 µM. Compound `Cc1cc(CC(=O)O)n(C)c1C(=O)c1ccc(Cl)cc1` has a Potency of over 92 µM.

Assay: Cell Viability - Hek293 (AID 427;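 active means compounds whose dose-response curve shows a full or clear partial loss of cell viability, called from curve shape rather than a numeric limit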;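 further: cells exposed to compound for 40 hours at 37 °C before reading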)
Settings: qHTS
Outline: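 qHTS, human embryonic kidney (adenovirus-transformed) cells; 40 hr cpd, 37 °C; CellTiter-Glo ATP luminescence. Norm: DMSO = 0, 100 uM tamoxifen = 100% inhibition. Hill-fit AC50.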
`C[C@]12C[C@H](O)[C@H]3[C@@H](CCC4=CC(=O)CC[C@@]43C)[C@@H]1CC[C@@H]2C(=O)CO` gave a Potency of over 92 µM. Work on `COC(=O)C1=C(C)NC(C)=C(C(=O)OC)C1c1ccccc1[N+](=O)[O-]` yielded a Potency of over 92 µM. Compound `Nc1ccc(S(=O)(=O)Nc2nccs2)cc1` has a Potency of over 92 µM. `CCCCOC(=O)c1ccc(O)cc1` gave a Potency of over 92 µM. For `Cc1cc(CC(=O)O)n(C)c1C(=O)c1ccc(Cl)cc1`, the Potency was over 92 µM.

Assay: Cell Viability - HepG2 (AID 433);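 further: potency for ATP loss meaning cytotoxicity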
Settings: qHTS
Outline: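 HepG2 hepatocellular carcinoma cells (1500/well) were treated with compounds for 40 h at 37 °C in complete medium; intracellular ATP was read by CellTiter-Glo luminescence. Data were normalized to DMSO and 100 uM tamoxifen, and AC50 came from Hill fits.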
With `C[C@]12C[C@H](O)[C@H]3[C@@H](CCC4=CC(=O)CC[C@@]43C)[C@@H]1CC[C@@H]2C(=O)CO` the Potency was over 92 µM. With `COC(=O)C1=C(C)NC(C)=C(C(=O)OC)C1c1ccccc1[N+](=O)[O-]` the Potency was over 92 µM. Compound `Nc1ccc(S(=O)(=O)Nc2nccs2)cc1` has a Potency of over 92 µM. Compound `CCCCOC(=O)c1ccc(O)cc1` has a Potency of over 92 µM. Compound `Cc1cc(CC(=O)O)n(C)c1C(=O)c1ccc(Cl)cc1` has a Potency of over 92 µM.

Assay: Cell Viability - MRC5 (AID 434);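 further: potency reflects cytotoxicity seen as loss of intracellular ATP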
Settings: MRC5 lung fibroblast viability, qHTS
Outline: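 AC50 values come from Hill-equation fits of intracellular ATP loss, measured by CellTiter-Glo luminescence. Normal lung fibroblasts (MRC5) had 40 hr compound treatment at 37 C, normalized between DMSO and 100 uM tamoxifen.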
Compound `C[C@]12C[C@H](O)[C@H]3[C@@H](CCC4=CC(=O)CC[C@@]43C)[C@@H]1CC[C@@H]2C(=O)CO` has a Potency of over 92 µM. `Nc1ccc(S(=O)(=O)Nc2nccs2)cc1` gave a Potency of over 92 µM. `CCCCOC(=O)c1ccc(O)cc1` showed a Potency of over 92 µM. Work on `Cc1cc(CC(=O)O)n(C)c1C(=O)c1ccc(Cl)cc1` yielded a Potency of over 92 µM.

Assay: Cell Viability - SK-N-SH (AID 435);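 further: compound exposure lasted 40 h at 37 °C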
Settings: SK-N-SH neuroblastoma cell viability qHTS
Outline: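 SK-N-SH human neuroblastoma cells (1500/well) were exposed to compounds in complete medium for 40 h at 37 °C, and intracellular ATP was then measured by CellTiter-Glo luminescence. AC50 was taken from Hill fits, normalized to DMSO and 100 uM tamoxifen.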
In the case of `C[C@]12C[C@H](O)[C@H]3[C@@H](CCC4=CC(=O)CC[C@@]43C)[C@@H]1CC[C@@H]2C(=O)CO`, the Potency is reported as over 92 µM. `Nc1ccc(S(=O)(=O)Nc2nccs2)cc1` gave a Potency of over 92 µM. Compound `CCCCOC(=O)c1ccc(O)cc1` has a Potency of over 92 µM. `Cc1cc(CC(=O)O)n(C)c1C(=O)c1ccc(Cl)cc1` showed a Potency of over 92 µM.
Potency means the concentration at half of the fitted maximal effect.
